Results filed as inconclusive are left out. Activity calls are given as the source filed them. Calls come from the whole dose curve; as a rule, active = well fitted curve in the direction sought with a large enough effect; inconclusive = small, poorly fitted or top-dose-only effect, or another doubt; inactive = no such curve, though single readings can be large; an effect the other way counts as inactive or inconclusive.
Experiments:
[1] = NS1 protein of Zika virus - qHTS assay to identify small molecule inhibitors in human HEK 293 cells (AID 1347053); note: series mostly up to about 46 µM; nearly all actives have a fitted effect of over 55% in size
How it was run: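 Following 20 h seeding, HEK 293 cells took compound, then 1 h later ZIKV MR766 (MOI = 0.5). Incubation ran 24 h at 37 C before TR-FRET detection of NS1; a drop in signal indicates inhibition.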

[2] = qHTS of pediatric cancer cell lines to identify multiple opportunities for drug repurposing: Primary screen for TC32 cells (AID 1347089); note: nearly all actives have a fitted effect of over 60% in size
How it was run: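 Luminescent ATP read-out (CellTiter-Glo) of metabolically active TC32 cells after 48 h exposure. Concentration-response curves came from 11-point (MIPE, 0.78 nM–46 µM) or 8-point (NPC, 0.59 nM–46 µM) primary titrations; follow-up used 11 points.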

[3] = qHTS of pediatric cancer cell lines to identify multiple opportunities for drug repurposing: Primary screen for DAOY cells (AID 1347090); note: series mostly up to about 46 µM; nearly all actives have a fitted effect of over 55% in size
How it was run: (§1)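 Cell viability, CellTiter-Glo luminescence; 500-1,000 cells/well, 8- or 11-point titration, 48 h compound exposure at 37 degrees C, 5% CO2. Controls: DMSO neutral, bortezomib 2.3 µM final as positive.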

[4] = qHTS of pediatric cancer cell lines to identify multiple opportunities for drug repurposing: Primary screen for SJ-GBM2 cells (AID 1347091)
How it was run: as §1

[5] = qHTS of pediatric cancer cell lines to identify multiple opportunities for drug repurposing: Primary screen for A673 cells (AID 1347092); note: nearly all actives have a fitted effect of over 45% in size
How it was run: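 Cell viability of A673 measured by CellTiter-Glo ATP luminescence after 48 hours compound exposure. Dilution series spanned 0.78 nM to 46 µM (MIPE, 11-point) or 0.59 nM to 46 µM (NPC, 8-point); bortezomib 2.3 uM positive control.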

[6] = qHTS of pediatric cancer cell lines to identify multiple opportunities for drug repurposing: Primary screen for SK-N-MC cells (AID 1347093); note: series mostly up to about 46 µM
How it was run: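 Metabolically active cells were quantified by ATP-dependent luminescence (CellTiter-Glo, 15 min at room temperature) following 48 h treatment. Cells had been plated at 500-1,000 per well and settled for 5 h beforehand.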

[7] = qHTS of pediatric cancer cell lines to identify multiple opportunities for drug repurposing: Primary screen for BT-37 cells (AID 1347094); note: series mostly up to about 57 µM
How it was run: (§2)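 Primary screen of approved and investigational compounds on cells in growth media at 37 degrees C, 5% CO2. MIPE set at 11-point and NPC set at 8-point dilutions; viability scored by ATP-based luminescence at 48 hours.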

[8] = qHTS of pediatric cancer cell lines to identify multiple opportunities for drug repurposing: Primary screen for NB-EBc1 cells (AID 1347095)
How it was run: as §2

[9] = qHTS of pediatric cancer cell lines to identify multiple opportunities for drug repurposing: Primary screen for U-2 OS cells (AID 1347096); note: nearly all actives have a fitted effect of over 50% in size
How it was run: (§3)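 Cells (500-1,000/well) rested 5 h, then received compounds for 48 h; metabolically active cells were measured by CellTiter-Glo luminescence. Final concentrations spanned up to 46 µM (MIPE, 11-point) or 0.59 nM-46 µM (NPC, 8-point) in primary screens, 11-point in follow-ups.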

[10] = qHTS of pediatric cancer cell lines to identify multiple opportunities for drug repurposing: Primary screen for Saos-2 cells (AID 1347097); note: nearly all actives have a fitted effect of over 40% in size
How it was run: as §2

[11] = qHTS of pediatric cancer cell lines to identify multiple opportunities for drug repurposing: Primary screen for SK-N-SH cells (AID 1347098); note: nearly all actives have a fitted effect of over 65% in size
How it was run: as §3

[12] = qHTS of pediatric cancer cell lines to identify multiple opportunities for drug repurposing: Primary screen for LAN-5 cells (AID 1347100)
How it was run: as §3

[13] = qHTS of pediatric cancer cell lines to identify multiple opportunities for drug repurposing: Primary screen for BT-12 cells (AID 1347101); note: nearly all actives have a fitted effect of over 25% in size
How it was run: as §3

[14] = qHTS of pediatric cancer cell lines to identify multiple opportunities for drug repurposing: Primary screen for Rh18 cells (AID 1347102); note: nearly all actives have a fitted effect of over 65% in size
How it was run: as §3

[15] = qHTS of pediatric cancer cell lines to identify multiple opportunities for drug repurposing: Primary screen for RD cells (AID 1347104); note: nearly all actives have a fitted effect of over 55% in size
How it was run: as §2

[16] = qHTS of pediatric cancer cell lines to identify multiple opportunities for drug repurposing: Primary screen for MG 63 (6-TG R) cells (AID 1347105); note: nearly all actives have a fitted effect of over 50% in size
How it was run: as §2

[17] = qHTS of pediatric cancer cell lines to identify multiple opportunities for drug repurposing: Primary screen for control Hh wild type fibroblast cells (AID 1347106);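 note: series mostly up to about 46 µM; a drop in luminescence marks cytotoxicity and a rise apparent proliferation; nearly all actives have a fitted effect of over 55% in size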
How it was run: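 Viability after 48 h compound treatment at 37C, 500-1,000 cells/well, read as ATP luminescence with CellTiter-Glo. Primary screens used 11-point (MIPE, 0.78 nM-46 µM) or 8-point (NPC, 0.59 nM-46 µM) final concentrations; follow-up screens used 11-point dilutions.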

[18] = qHTS of pediatric cancer cell lines to identify multiple opportunities for drug repurposing: Primary screen for Rh30 cells (AID 1347107); note: series mostly up to about 46 µM; nearly all actives have a fitted effect of over 75% in size
How it was run: as §3

[19] = qHTS of pediatric cancer cell lines to identify multiple opportunities for drug repurposing: Primary screen for OHS-50 cells (AID 1347103); note: nearly all actives have a fitted effect of over 40% in size
How it was run: as §3

[20] = qHTS of pediatric cancer cell lines to identify multiple opportunities for drug repurposing: Primary screen for NB1643 cells (AID 1347099); note: nearly all actives have a fitted effect of over 50% in size
How it was run: as §2

Measured: Potency

CC(=O)Oc1cccc(O)c1
not listed: [19] | [20]
inactive: all other assays above

O=C1CC[C@@H](C(=O)O)N1
not listed: [10] | [20]
inactive: all other assays above

OCc1ccc(Cl)cc1Cl
not listed: [10] | [11] | [17] | [19] | [20]
inactive: all other assays above

CCN[C@H]1CN(CCCOC)S(=O)(=O)c2sc(S(N)(=O)=O)cc21
not listed: [9]
inactive: all other assays above

CC(=O)Nc1cccc(O)c1
not listed: [10]
inactive: all other assays above

CCCCCOC(=O)Nc1nc(=O)n([C@@H]2O[C@H](C)[C@@H](O)[C@H]2O)cc1F
not listed: [10]
inactive: all other assays above

Cc1ccccc1N=Nc1ccc(N=Nc2c(O)ccc3ccccc23)c(C)c1
not listed: [10] | [17]
inactive: all other assays above

CC(=O)N[C@H]1[C@H]([C@H](O)[C@H](O)CO)OC(C(=O)O)=C[C@@H]1N=C(N)N
not listed: [10] | [17]
inactive: all other assays above

C[C@@H](N)C(=O)O
not listed: [10] | [17] | [20]
inactive: all other assays above

CC[C@H](C)[C@H](N)C(=O)O
not listed: [16] | [17] | [19]
inactive: all other assays above

Cc1cc(NC(=O)C2=C(O)c3ccccc3S(=O)(=O)N2C)no1
not listed: [10]
inactive: all other assays above

Cc1onc(-c2ccccc2)c1-c1ccc(S(N)(=O)=O)cc1
not listed: [13] | [19]
inactive: all other assays above

CCc1cccc(CC)c1NC(=O)CN(CC(=O)O)CC(=O)O
not listed: [10]
inactive: all other assays above

CCCCC1(COC(=O)CCC(=O)O)C(=O)N(c2ccccc2)N(c2ccccc2)C1=O
not listed: [10]
inactive: all other assays above

O=S1(=O)OC(c2ccc(O)cc2)(c2ccc(O)cc2)c2ccccc21
not listed: [10]
inactive: all other assays above

CCCCCCCCCCCCCCCCN
not listed: [10] | [19] | [20]
inactive: all other assays above

— PubChem BioAssay (NCATS)
